PubChem BioAssay (NCATS)
Records with an inconclusive call do not appear. Where a call stands in place of a potency, no number is given. The source made the active and inactive calls. Unless noted, the call rests on the fitted dose curve; in most records, active means well fitted curve in the direction sought with a large enough effect; inconclusive means small, poorly fitted or top-dose-only effect, or another doubt; inactive means no such curve, though single readings can be large; an effect the other way counts as inactive or inconclusive.

Legend:
[1] = biological target: D(1A) dopamine receptor (Homo sapiens) (UniProt P21728); experiment: HTS Assay for Allosteric Agonists of the Human D1 Dopamine Receptor: Primary Screen for Antagonists (AID 488983);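 further: calcium flux response to an EC80 dopamine challenge measured with no-wash dye; nearly all actives have a fitted effect of over 65% in size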; further: potency means the concentration at half of the fitted maximal effect
Summary of the method: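 Cells are induced with tetracycline and incubated overnight at 30 C, then loaded with calcium dye for 30 to 90 minutes at room temperature. Compound addition is followed by a 180 s read, then an EC80 dopamine addition and another 180 s read.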

[2] = Validation screen for small molecules that induce genotoxicity in human embryonic kidney (HEK293T) cells expressing luciferase-tagged ELG1 (AID 493106)
Summary of the method: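 Luminescence from an ELG1-luciferase fusion serves as the read-out, rising when genetic stress elevates ELG1 protein. HEK293T reporter cells (2,000 per well) received 23 nL compound, incubated 16 hr at 37 °C, then ONE-Glo for 30 min at room temperature.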

[3] = biological target: Thyrotropin-releasing hormone receptor (Homo sapiens) (UniProt P34981); experiment: qHTS for Small Molecule Agonists and Allosteric Enhancers of Human TRH Receptor: Validation Screen for Agonists (AID 493127;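 active means calcium activation more than 3 SD above the typical response in the agonist read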;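 further: intracellular calcium rise by fluo-8 fluorescence before TRH EC20 addition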); details: TRH receptor agonist cell assay; at 2 µM; stronger effect = higher value
Summary of the method: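 Cells 2000/well, 10% FCS, 18 h 33.5C/5% CO2 → fluo-8 Ca dye, RT 30 min–1.5 h → FDSS baseline 10 × 1 s → compound added → 230 cycles (1 s/cycle) agonist mode. TRH controls.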

[4] = Nrf2 qHTS screen for inhibitors: Validation (AID 493153; active means well fitted inhibition curve with a large enough effect in the main read-out, with a control signal flat, not every such curve was filed as active; further: potency means the concentration at half of the fitted maximal effect); details: Potency: luciferase luminescence; viability change: measured here: cytotoxicity max response
Summary of the method: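 Luminescence from an ARE-firefly luciferase reporter in A549 cells gives Nrf2 inhibition; an earlier CellTiter-Fluor fluorescent read flags cytotoxicity. Cells in 5% FBS OPTI-MEM received compound dilution series for 18-24 h at 37°C.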

[5] = qHTS for Inhibitors of Cell Surface uPA Generation: Validation Assay (AID 493164)
Summary of the method: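 RAW 264.7 cells (4000/well) were plated overnight, then exposed for 18 h at 37 C, 5% CO2 to compounds in a 7-point 1:5 titration (2.45 nM–38.3 uM final). Intracellular ATP was read by ATP-Lite luminescence.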

[6] = biological target: Galactokinase (Homo sapiens) (UniProt P51570); experiment: qHTS Validation Assay for Inhibitors of Human Galactokinase (GALK) (AID 493189)
Summary of the method: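 Compounds were pin-transferred into ATP buffer, then GALK-galactose mix was added (final 5 nM enzyme, 100 uM galactose, 35 uM ATP). After 1 h at room temperature, remaining ATP was measured luminescently.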

[7] = Validation screen for small molecules that induce DNA re-replication in SW480 colon adenocarcinoma cells (AID 504364)
Summary of the method: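 250 cells/well; compound pinned in; 48 hr, 37 C, 5% CO2; Hoechst added, 40 min; nuclear fluorescence imaged, 405 ex / 500-530 em; re-replication scored as increase in high-intensity nuclei.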

[8] = biological target: ATP-dependent 6-phosphofructokinase (Trypanosoma brucei brucei) (UniProt O15648); experiment: qHTS Assay to Find Inhibitors of T. brucei phosphofructokinase: hit validation (AID 492961);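 further: luminescence reports ADP formed as PFK phosphorylates fructose-6-phosphate with ATP; series mostly up to about 51 µM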
Summary of the method: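 Reaction: 0.1 M triethanolamine pH 8.0, 5 mM MgCl2, F6P 0.5 mM, ATP 0.1 mM, PFK 1.25 nM, 45 min RT. Read-out: ADP-Glo luminescence. Analysis: concentration-response fits, classed by r2 and efficacy.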

[9] = biological target: ATPase family AAA domain-containing protein 5 (Homo sapiens) (UniProt Q96QE3); experiment: Validation screen for small molecules that inhibit ELG1-dependent DNA repair in human embryonic kidney (HEK293T) cells expressing luciferase-tagged ELG1 (AID 493107); further: nearly all actives have a fitted effect of over 70% in size; further: potency means the concentration at half of the fitted maximal effect
Summary of the method: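 Luminescence from ONE-Glo, developed 30 min at room temperature, served as read-out of ELG1-luciferase levels. Beforehand, reporter HEK293T cells received 5-fluorouridine plus test compound for 16 hr at 37 °C.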

Chain of ATP-dependent 6-phosphofructokinase (Trypanosoma brucei brucei) (O15648 whole entry, looked up): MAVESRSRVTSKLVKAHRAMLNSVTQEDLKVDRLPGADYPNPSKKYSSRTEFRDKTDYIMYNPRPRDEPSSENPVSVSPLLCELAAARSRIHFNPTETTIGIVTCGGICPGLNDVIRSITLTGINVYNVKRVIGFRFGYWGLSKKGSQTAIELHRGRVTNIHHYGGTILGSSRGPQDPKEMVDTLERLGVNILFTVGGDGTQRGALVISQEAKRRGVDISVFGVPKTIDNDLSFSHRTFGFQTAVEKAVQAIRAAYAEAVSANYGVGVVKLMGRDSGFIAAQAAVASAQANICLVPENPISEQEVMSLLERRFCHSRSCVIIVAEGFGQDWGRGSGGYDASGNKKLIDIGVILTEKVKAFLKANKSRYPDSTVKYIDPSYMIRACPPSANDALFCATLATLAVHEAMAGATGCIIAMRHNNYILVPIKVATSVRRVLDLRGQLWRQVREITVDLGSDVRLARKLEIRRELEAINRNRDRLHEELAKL
Chain of D(1A) dopamine receptor (Homo sapiens) (P21728 whole entry, looked up): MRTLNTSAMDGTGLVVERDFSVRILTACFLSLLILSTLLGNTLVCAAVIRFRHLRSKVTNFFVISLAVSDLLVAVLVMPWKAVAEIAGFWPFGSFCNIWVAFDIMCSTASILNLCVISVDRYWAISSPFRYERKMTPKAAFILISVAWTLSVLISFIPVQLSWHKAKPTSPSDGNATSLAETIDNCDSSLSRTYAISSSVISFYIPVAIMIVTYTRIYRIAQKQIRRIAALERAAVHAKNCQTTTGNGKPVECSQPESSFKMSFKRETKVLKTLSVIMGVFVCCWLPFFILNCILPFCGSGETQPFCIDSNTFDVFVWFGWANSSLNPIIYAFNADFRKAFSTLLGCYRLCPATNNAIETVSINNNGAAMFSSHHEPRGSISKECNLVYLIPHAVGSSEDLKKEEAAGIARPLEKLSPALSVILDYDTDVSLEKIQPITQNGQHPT
Chain of Galactokinase (Homo sapiens) (P51570 whole entry, looked up): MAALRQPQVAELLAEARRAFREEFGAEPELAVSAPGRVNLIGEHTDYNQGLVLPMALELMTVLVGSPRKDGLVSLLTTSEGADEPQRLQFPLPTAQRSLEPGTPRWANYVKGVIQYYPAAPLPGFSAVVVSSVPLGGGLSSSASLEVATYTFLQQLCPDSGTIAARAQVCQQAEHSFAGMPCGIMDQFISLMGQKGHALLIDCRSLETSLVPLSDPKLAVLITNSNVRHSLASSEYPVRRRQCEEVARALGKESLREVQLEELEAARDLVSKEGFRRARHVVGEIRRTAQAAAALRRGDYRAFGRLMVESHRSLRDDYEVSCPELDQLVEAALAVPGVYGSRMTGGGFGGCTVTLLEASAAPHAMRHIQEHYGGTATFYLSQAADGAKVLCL
Chain of ATPase family AAA domain-containing protein 5 (Homo sapiens) (Q96QE3 whole entry, looked up, the tested form may be a part): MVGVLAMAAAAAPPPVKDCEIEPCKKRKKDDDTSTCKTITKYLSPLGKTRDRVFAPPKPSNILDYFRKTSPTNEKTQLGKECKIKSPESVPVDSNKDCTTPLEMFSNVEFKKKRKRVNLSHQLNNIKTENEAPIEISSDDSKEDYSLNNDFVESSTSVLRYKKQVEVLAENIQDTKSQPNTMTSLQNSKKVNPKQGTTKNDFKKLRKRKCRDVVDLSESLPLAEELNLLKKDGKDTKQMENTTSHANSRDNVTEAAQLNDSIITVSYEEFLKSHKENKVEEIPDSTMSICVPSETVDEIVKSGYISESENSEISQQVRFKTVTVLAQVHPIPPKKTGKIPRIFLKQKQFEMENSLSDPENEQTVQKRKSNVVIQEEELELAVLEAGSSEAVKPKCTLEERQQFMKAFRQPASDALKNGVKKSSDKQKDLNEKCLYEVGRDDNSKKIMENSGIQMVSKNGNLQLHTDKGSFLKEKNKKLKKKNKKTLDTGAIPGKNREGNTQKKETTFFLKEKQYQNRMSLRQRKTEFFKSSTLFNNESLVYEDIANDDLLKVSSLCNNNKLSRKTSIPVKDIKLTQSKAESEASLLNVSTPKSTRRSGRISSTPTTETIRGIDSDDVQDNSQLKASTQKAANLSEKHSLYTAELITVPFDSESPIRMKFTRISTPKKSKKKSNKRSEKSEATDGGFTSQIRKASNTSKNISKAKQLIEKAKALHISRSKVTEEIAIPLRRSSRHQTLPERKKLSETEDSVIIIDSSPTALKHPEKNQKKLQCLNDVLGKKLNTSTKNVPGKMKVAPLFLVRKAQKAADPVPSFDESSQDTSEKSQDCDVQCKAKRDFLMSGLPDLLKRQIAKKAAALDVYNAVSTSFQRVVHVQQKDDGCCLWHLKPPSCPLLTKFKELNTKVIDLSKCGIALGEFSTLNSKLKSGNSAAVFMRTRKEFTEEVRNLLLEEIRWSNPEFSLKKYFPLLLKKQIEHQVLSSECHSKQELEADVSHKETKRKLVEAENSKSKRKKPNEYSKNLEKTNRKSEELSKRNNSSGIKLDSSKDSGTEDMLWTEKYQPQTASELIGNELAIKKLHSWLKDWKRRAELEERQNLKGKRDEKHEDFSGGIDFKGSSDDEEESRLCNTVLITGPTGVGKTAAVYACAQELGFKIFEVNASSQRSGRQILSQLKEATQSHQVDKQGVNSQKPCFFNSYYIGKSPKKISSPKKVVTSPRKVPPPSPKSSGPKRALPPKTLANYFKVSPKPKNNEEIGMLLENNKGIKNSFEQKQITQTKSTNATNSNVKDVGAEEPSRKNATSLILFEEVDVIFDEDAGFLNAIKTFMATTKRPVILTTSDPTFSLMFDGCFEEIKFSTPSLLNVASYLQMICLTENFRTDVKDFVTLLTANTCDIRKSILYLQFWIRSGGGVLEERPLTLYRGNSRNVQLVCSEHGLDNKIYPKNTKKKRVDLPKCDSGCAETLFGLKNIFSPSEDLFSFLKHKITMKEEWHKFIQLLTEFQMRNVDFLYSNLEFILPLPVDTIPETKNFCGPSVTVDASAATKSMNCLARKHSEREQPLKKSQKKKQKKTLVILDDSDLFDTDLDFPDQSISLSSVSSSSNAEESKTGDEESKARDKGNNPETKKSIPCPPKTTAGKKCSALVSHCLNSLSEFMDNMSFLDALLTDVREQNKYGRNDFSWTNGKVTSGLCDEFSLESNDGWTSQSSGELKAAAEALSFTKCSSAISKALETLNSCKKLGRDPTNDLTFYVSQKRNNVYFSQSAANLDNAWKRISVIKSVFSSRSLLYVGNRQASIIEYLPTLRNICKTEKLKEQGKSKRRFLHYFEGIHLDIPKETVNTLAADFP
Chain of Thyrotropin-releasing hormone receptor (Homo sapiens) (P34981 whole entry, looked up): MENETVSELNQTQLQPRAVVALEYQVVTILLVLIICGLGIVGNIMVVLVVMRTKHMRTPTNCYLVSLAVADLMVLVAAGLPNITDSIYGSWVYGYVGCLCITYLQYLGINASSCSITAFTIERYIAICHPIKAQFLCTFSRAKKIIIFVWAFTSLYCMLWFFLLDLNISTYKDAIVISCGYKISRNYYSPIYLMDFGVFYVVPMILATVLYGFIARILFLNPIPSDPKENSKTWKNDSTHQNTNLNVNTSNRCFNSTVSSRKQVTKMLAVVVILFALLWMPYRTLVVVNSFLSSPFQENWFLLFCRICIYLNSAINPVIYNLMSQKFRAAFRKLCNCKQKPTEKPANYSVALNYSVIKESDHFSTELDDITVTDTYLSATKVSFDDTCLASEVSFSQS

Compound | Potency [1] | Potency [2] | activation [3] | Potency [4] | viability change [4] | outcome [5] | Potency [6] | Potency [7] | Potency [8] | Potency [9]
Nc1c2c(nc3ccccc13)CCCC2 | inactive | inactive | 1.31% (inactive) | inactive | -3.66% | inactive | inactive | inactive |  | 
CCOC(=O)Nc1ccc(NCc2ccc(F)cc2)nc1N | inactive | inactive |  |  |  | inactive |  | inactive | inactive | inactive
CCc1cccc2c3c([nH]c12)C(CC)(CC(=O)O)OCC3 (centres undefined) | inactive | inactive |  | inactive | -5.62% | inactive | inactive | inactive |  | inactive
C[C@](N)(Cc1ccc(O)c(O)c1)C(=O)O | inactive | inactive | 1.25% (inactive) | inactive | 0.569% | inactive | inactive | inactive | inactive | inactive
CC(CCc1ccc(O)cc1)NCCc1ccc(O)c(O)c1 (centres undefined) | inactive | inactive | 1.06% (inactive) | inactive | 2.92% | inactive | inactive | inactive |  | inactive
CC[N+](CC)(CC)CCOc1cccc(OCC[N+](CC)(CC)CC)c1OCC[N+](CC)(CC)CC | inactive | inactive |  | inactive | 5.55% | inactive | inactive | inactive | inactive | inactive
Nc1ccn([C@H]2CC[C@@H](CO)O2)c(=O)n1 | inactive | inactive | 0.938% (inactive) | inactive | -1.24% | inactive | inactive | inactive |  | inactive
CN(Cc1cnc2nc(N)nc(N)c2n1)c1ccc(C(=O)N[C@@H](CCC(=O)O)C(=O)O)cc1 | inactive | inactive |  | 0.58 µM (active) | -0.856% | inactive | inactive | inactive | inactive | inactive
Cc1cn([C@H]2C[C@H](N=[N+]=[N-])[C@@H](CO)O2)c(=O)[nH]c1=O | inactive |  |  | inactive | 8.03% | inactive |  |  | inactive | inactive
NCCCCCC(=O)O | inactive | inactive | 0.0625% (inactive) | inactive | 0% | inactive | inactive | inactive | inactive | 
Clc1ccccc1C(c1ccccc1)(c1ccccc1)n1ccnc1 | inactive | inactive | -13.1% (inactive) |  |  | inactive | inactive | inactive | inactive | inactive
CN(C)CCC=C1c2ccccc2C=Cc2ccccc21 | 1 µM (active) | inactive | 1.69% (inactive) | inactive | 1.79% | inactive | inactive | inactive | inactive | inactive
CC12CC3CC(C)(C1)CC(N)(C3)C2 | inactive | inactive |  | inactive | -3.89% | inactive | inactive | inactive |  | inactive
Clc1ccc(C(c2ccccc2Cl)C(Cl)Cl)cc1 (centres undefined) | inactive | inactive | 1.38% (inactive) |  |  | inactive | inactive | inactive |  | inactive
O=C1c2c(O)ccc(O)c2C(=O)c2c(NCCNCCO)ccc(NCCNCCO)c21 | inactive | inactive | 0.938% (inactive) |  |  | inactive | inactive | inactive | inactive | 4.61 µM (active)
CC(C)(Oc1ccc(C2CC2(Cl)Cl)cc1)C(=O)O (centres undefined) | inactive | inactive |  | inactive | 9.29% | inactive | inactive | inactive | inactive | inactive
O=C1N(c2ccccc2)c2ccccc2C1(Cc1ccncc1)Cc1ccncc1 | inactive | inactive | 1.31% (inactive) | inactive | 10.1% | inactive | inactive | inactive | inactive | inactive
CC#C[C@]1(O)CC[C@H]2[C@@H]3CCC4=CC(=O)CCC4=C3[C@@H](c3ccc(N(C)C)cc3)C[C@@]21C | inactive | inactive |  | 23.1 µM (active) | -7.52% | inactive |  |  | inactive | 
Cc1cc(C(C)(C)C)c(O)c(C)c1CC1=NCCN1 | inactive | inactive | 1.19% (inactive) | inactive | 1.24% | inactive | inactive | inactive |  | inactive
N[C@@H](Cc1c[nH]c2ccc(O)cc12)C(=O)O | inactive | inactive | 0.125% (inactive) | inactive | -8.24% | inactive | inactive | inactive | inactive | inactive
C[C@H]1c2cccc(O)c2C(O)=C2C(=O)[C@]3(O)C(O)=C(C(N)=O)C(=O)[C@@H](N(C)C)[C@@H]3[C@@H](O)[C@@H]21 | inactive | inactive |  |  |  | inactive |  |  |  | inactive
COc1ccccc1OCCNCC(O)COc1cccc2[nH]c3ccccc3c12 (centres undefined) | 8.91 µM (active) | inactive |  | inactive | -0.159% | inactive |  |  | inactive | 
CCN1CCCC1CNC(=O)c1cc(S(=O)(=O)CC)c(N)cc1OC (centres undefined) | inactive | inactive |  | inactive | 7.74% | inactive |  |  |  | inactive
